# IL-1B inflam inh: inflammasome signaling inhibition, IL-1 beta readout. activity change, % at 57.5 µM. 360,000 tested, 4.7% active. AID 743279. THP-1 LPS/ATP IL-1B secretion, AlphaLISA, 16 h; active compounds read low; in the data active = activity change below about -50%; inconclusive = mostly about -30% to -49%
#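 THP-1 cells pretreated 1 hr with compounds (up to 57.5 uM final), then stimulated with LPS (250 ng/mL final) plus ATP (1.25 mM final); secreted IL-1B measured by AlphaLISA after 16 hr, decreased signal indicating inhibition.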
# HT1080NT lethal: kills 2HG-producing HT-1080-NT fibrosarcoma cells | HT-1080-NT fibrosarcoma viability, CellTiter-Glo ATP luminescence, 48 h | Potency, µM (highest dose often 46.1 µM), without a hit: at the top dose activity, negative = less viability, hits mostly cytotoxic | 360,000 tested, 1.6% active | AID 686970;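 also: NT is the 2HG producing partner of a matched IDH1 knockdown line; potency is read from the fitted curve at half-maximal effect; 0% = DMSO-treated cells and -100% = media-only wells without cells; nearly all actives have a fitted effect of over 55% in size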
#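 Toxicity toward the 2HG-producing NT line was scored as %Activity, normalised to DMSO and no-cell wells, from CellTiter-Glo luminescence after 48 hours' treatment.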
# TDP1 cell CPT: growth inhibition of DT40 Tdp1-/-;hTDP1 cells with camptothecin (screen for TDP1 inhibitors); chicken DT40 Tdp1-/-;hTDP1 cells + 20 nM CPT, ATP luminescence, 48 h; Potency, µM (titrated, usually from 46.2 µM), for inactives: at the top dose activity change, negative = growth inhibition, usual class: inhibitors; 420,000 tested, 12% active; also: potency is read from the fitted curve at half-maximal effect; nearly all actives have a fitted effect of over 55% in size
#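 Chicken DT40 Tdp1-/- cells stably complemented with human TDP1 were seeded at 400 cells/well in medium containing 20 nM camptothecin, exposed to pin-transferred compounds, and grown at 37 °C for at least 48 hr. Viability was read as ATP luminescence.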
# HT1080 IDH1KD tx: kills HT-1080 cells with IDH1 knockdown; HT-1080 IDH1 knockdown viability, ATP luminescence, 48 h; Potency, µM (series often up to 46.1 µM), for the others: top-dose activity, negative = toxicity, most hits filed as cytotoxic; 360,000 tested, 2% active; AID 686971;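 also: potency is read from the fitted curve at half-maximal effect; 0% = DMSO wells and -100% = cell-free medium wells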
#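 In this qHTS, HT-1080 cells depleted of IDH1 are exposed for 48 h at 37 °C to compound titrations. Toxicity is scored from CellTiter-Glo luminescence, with DMSO as full viability and medium alone as none.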
# TDP1 cell noCPT: qHTS for Inhibitors of human tyrosyl-DNA phosphodiesterase 1 (TDP1): qHTS in cells in absence of CPT | DT40 Tdp1-/- hTDP1 cells, no CPT, ATP luminescence, 48 h | Potency, µM (series often up to 46.2 µM), inactives show at the top dose activity change, negative = growth inhibition, most hits filed as inhibitors | 420,000 tested, 15% active; also: potency is read from the fitted curve at half-maximal effect; nearly all actives have a fitted effect of over 55% in size
#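 Seeded 400 DT40-hTDP1 cells/well (vehicle DMSO, no 20 nM CPT); pinned compounds; ≥48 hr at 37 °C; CellTiter-Glo luminescence as viability measure.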
# ELG1 DNA repair: blocks ELG1-dependent DNA repair in HEK293T cells; Potency, µM (doses to about 46.1 µM), for the others: top-dose activity change, negative = inhibition, most hits filed as inhibitors; HEK293T ELG1-luciferase reporter, luminescence, 16 h; DNA damage induced by 5-fluorouridine; 330,000 tested, 2.3% active; AID 504467; also: potency is read from the fitted curve at half-maximal effect; nearly all actives have a fitted effect of over 55% in size
#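 Luminescence from the luciferase reporter, measured 30 min after ONE-Glo reagent at room temperature, was the read-out. Beforehand, 2,000 cells per well were exposed for 16 hr at 37 °C to 5-fluorouridine together with compound or vehicle.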
# The depositor's hits bear a star; ? = inconclusive; · = no result given; [ ] = remark or other dose. An excerpt weighted towards active compounds, which were near 19% of everything screened. Unless noted, calls follow the shape of the dose curve; as a rule, active = well fitted curve in the direction sought with a large enough effect; inconclusive = small, poorly fitted or top-dose-only effect, or another doubt; inactive = no such curve, though single readings can be large; an effect the other way counts as inactive or inconclusive. Unless noted, % is scaled to controls: 0 for no effect and ±100 for the full control effect.
SMILES,IL-1B inflam inh,HT1080NT lethal,TDP1 cell CPT,HT1080 IDH1KD tx,TDP1 cell noCPT,ELG1 DNA repair
COc1ccc(CN2CCC3(CC2)c2ccccc2[C@@H](NC(=O)c2ccco2)[C@@H]3OC)c(O)c1,·,·,-8%[9.04 µM],·,-15%,·
Cn1c(=O)[nH]c(=O)c2c1nc(CN1CCN(c3cccc(Cl)c3)CC1)n2Cc1ccccc1Cl,17,7%,?,0%,15µM*,0%
Cc1cc(C)n(C(=O)/C(C#N)=N\Nc2ccccc2[N+](=O)[O-])n1,-1,6%,12%,7%,2%,-1%
CCn1ncc(S(=O)(=O)Nc2cc(Cl)ccc2C)c1C,30,-1%,-5%,-2%,0%,-20%
CCOC1=CC2=C(C(=O)C(Cl)=CC2=O)[C@@H]2CN(S(=O)(=O)c3ccc(C)cc3)[C@@H](c3ccccc3)[C@H]12,0,?,1.2µM*,?,1.8µM*,·
FC(F)(F)C(F)(F)c1nc2nc(Cl)c(Cl)nc2[nH]1,52,-16%,?,?,?,·
COc1ccc(OC)c2c(/C=C/c3ccc(N(C)C)cc3)ccnc12,·,·,10µM*,·,6.3µM*,·
COc1cc(CN2CCN(C(=O)c3ccc(-c4ccccc4)cc3)CC2)cc(OC)c1OC,-19,-22%,21µM*,-23%,26µM*,?
O=c1nc2n(c3ccc([N+](=O)[O-])cc13)CCCCC2,4,10%,5%,13%,-1%,12%
CCCN1CCc2c(sc(NC(=O)c3ccc(S(=O)(=O)N(C)c4ccccc4)cc3)c2C(N)=O)C1,-16,-24%,21µM*,?,?,?
O=C1C(=C(I)I)c2ccccc2-c2ccccc21,-101*,?,2.6µM*,5.2µM*,4.6µM*,·
Cc1c(C(=O)NC2CCCCC2)sc2ncnc(NCCN(C)C)c12,·,·,-1%,·,-2%,·
COc1cccc(-c2n[nH]c3c2C(c2ccccn2)N(C)C3=O)c1 (centres undefined),·,·,-3%,·,-3%,·
COC(=O)c1cc(-c2ccccc2)n(CCN)c1C,-14,0%,-9%,-1%,-17%,·
COc1cccc(OC)c1OCCN1CCCC1,15,-3%,-1%,1%,?,-16%
Cc1cc(-c2cc(C)c(N)cc2C)c(C)cc1N,23,?,?,?,?,·
CN(C)C(CNC(=O)c1cc(S(=O)(=O)N(C)Cc2ccccc2)ccc1Cl)c1ccco1 (centres undefined),-7,0%,12µM*,3%,12µM*,-24%
COc1ccccc1CNC(=O)c1cc(S(=O)(=O)N2CCCC2)cn1C,3,11%,-20%,3%,-16%,4%
CC1(C(=O)NS(=O)(=O)c2cccs2)CCN1C(=O)CC1CCCCC1 (centres undefined),41,19%,-5%,16%,4%,·
COc1ccc(-c2c(C(=O)c3ccccc3)[nH]c(N)c2C(=O)NCc2ccccc2)cc1OC,-5,4%,?,7%,?,·
Cc1nc2ccccc2n1Cc1ccccc1Br,-15,-25%,?,?,?,-4%
COCCCNc1nc2c(c(=O)n(Cc3ccccc3)c(=O)n2C)n1C,·,·,7%,·,-21%,·
CCCSc1ncc(Cl)c(C(=O)Nc2sc(C(C)=O)c(C)c2C(=O)OCC)n1,·,·,3%,·,-24%,·
COC(=O)C(CC(=O)c1ccc(Br)cc1)n1nc(C)cc1C (centres undefined),2,-26%,?,6%,?,-8%
Cc1ccc(-c2ccc(CN3C(C(C)C)C(=O)N(Cc4cn(CC5CCCCC5)nn4)CCS3(=O)=O)cc2)cc1 (centres undefined),-24,?,12µM*,?,8.2µM*,·
Cc1ccc2c(C)c(C(=O)N3CCN(c4cnccn4)CC3)oc2c1C,-63*,2%,?,-8%,18µM*,8%
COc1ccc(NS(=O)(=O)c2cccc(C(=O)O)c2)cc1S(=O)(=O)N1CCCCC1,0,2%,17%,-4%,-16%,?
CCOC(=O)c1c(NC(=O)C(C)Sc2cn(CCNC(=O)c3ccccc3OC)c3ccccc23)sc2c1CCC2 (centres undefined),·,·,18µM*,·,5.2µM*,·
Cc1ncoc1C(=O)N1CCCC(C(=O)c2ccc(-c3ccccc3)cc2)C1 (centres undefined),0,-1%,18µM*,-17%,23µM*,?
